Measurements as given in PubChem BioAssay (EPA / NIEHS).
“And” between values parts separate entries of the source, which are not always exact repeats. Equal entries are not always repeated. The source holds several records for some structures; these can differ, active in one and inactive in another. The source made the active and inactive calls. How the source made its calls: active means hit-call score of the fitted dose curve at least 0.9, where 1 is the maximum; inactive means score below 0.9.

Assay: ATG_MRE_CIS: Attagene CIS-FACTORIAL HepG2 Assay for human Metal Responsive Element (MRE) (AID 2282954)
Conditions: HepG2 MRE cis-reporter transcription, Attagene multiplex; actives raise or lower the signal
In short: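 Measured here is mRNA induction from an MRE cis-element reporter in HepG2 after 24 h, quantified by fluorescence of labelled RT-PCR products on capillary electrophoresis; gain- and loss-of-signal fits use DMSO as baseline.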

Row | Structure (SMILES) | outcome | AC50
1 | CC1(C)C(C=C(Cl)Cl)C1C(=O)OCc1cccc(Oc2ccccc2)c1 (centres undefined) | inactive | 
2 | CCCOC(=O)c1ccc(C(=O)OCCC)nc1 | inactive | 
3 | O=C(Nc1ccc([N+](=O)[O-])cc1Cl)c1cc(Cl)ccc1O |  | 947 nM (active)
4 | COc1nc(C)nc(NC(=O)NS(=O)(=O)c2ccccc2OCCCl)n1 | inactive | 
5 | N#CSCSc1nc2ccccc2s1 | inactive | 
6 | CCC(O)=C1C(=O)CC(C(=O)O)CC1=O (centres undefined) | inactive | 
7 | CSC(=O)c1cccc2nnsc12 | inactive | 
8 | C[C@]12C[C@H](O)[C@H]3[C@@H](CCC4=CC(=O)CC[C@@]43C)[C@@H]1CC[C@@H]2C(=O)CO | inactive | 
9 | O=C(O)C1(C(=O)Nc2ccc(Cl)cc2Cl)CC1 | inactive | 
10 | COC(=O)c1ccc(I)cc1S(=O)(=O)NC(=O)Nc1nc(C)nc(OC)n1 | inactive | 
11 | CC(=O)S[C@@H]1CC2=CC(=O)CC[C@]2(C)[C@H]2CC[C@@]3(C)[C@@H](CC[C@@]34CCC(=O)O4)[C@H]12 | inactive | 76.9 µM (active) [middle of 4 runs]
12 | CCNc1nc(N)nc(Cl)n1 | inactive | 
13 | CC(C)CCCCCCc1ccc(O)cc1 | inactive | 16.3 µM (active) and 17.6 µM (active)
14 | CCCCOC(=O)[C@@H](C)Oc1ccc(Oc2ccc(C(F)(F)F)cn2)cc1 | inactive | 
15 | C#C[C@]1(O)CC[C@H]2[C@@H]3CCC4=CC(=O)CC[C@@H]4[C@H]3CC[C@@]21CC | inactive | 
16 | CCCCC(CC)COC(=O)c1ccccc1C(=O)O (centres undefined) | inactive | 
17 | CCOC(=O)[C@H](C)Oc1ccc(Oc2nc3ccc(Cl)cc3o2)cc1 | inactive | 
